Compound activity (PubChem)
An excerpt weighted towards active compounds, which were near 19% of everything screened.
HT1080NT lethal: qHTS for induction of synthetic lethality in tumor cells producing 2HG: qHTS for the HT-1080-NT fibrosarcoma cell line; HT-1080-NT fibrosarcoma viability, CellTiter-Glo ATP luminescence, 48 h; Potency, µM (doses to about 46.1 µM), inactives show at the top dose activity, negative = less viability, most hits filed as cytotoxic; 360,000 compounds, 1.6% hits; AID 686970, 2013;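 also: NT is the 2HG producing partner of a matched IDH1 knockdown line; potency is read from the fitted curve at half-maximal effect; 0% = DMSO-treated cells and -100% = media-only wells without cells; nearly all actives have a fitted effect of over 55% in size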
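Toxicity toward the 2HG-producing NT line was scored as %Activity, normalised to DMSO and no-cell wells, from CellTiter-Glo luminescence after 48 hours' treatment.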
HT1080 IDH1KD tx: qHTS for induction of synthetic lethality in tumor cells producing 2HG: qHTS for the HT-1080-IDH1KD cell line; HT-1080 IDH1 knockdown viability, ATP luminescence, 48 h; Potency, µM (titrated, usually from 46.1 µM), for inactives: at the top dose activity, negative = toxicity, actives largely listed as cytotoxic; 360,000 compounds, 2% hits; AID 686971, 2013;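 also: potency is read from the fitted curve at half-maximal effect; 0% = DMSO wells and -100% = cell-free medium wells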
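Cytotoxicity counter-line: IDH1KD HT-1080, 48 h, CellTiter-Glo. Curves classed by r2, magnitude and activity.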
IL-1B inflam inh: qHTS for Inhibitors of Inflammasome Signaling: IL-1-beta AlphaLISA Primary Screen; THP-1 LPS/ATP IL-1B secretion, AlphaLISA, 16 h; hits give low values; activity change, % at 57.5 µM; 360,000 compounds, 4.7% hits; AID 743279, 2014; in the data active = activity change below about -50%; inconclusive = mostly about -30% to -49%
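Secreted IL-1B measured by AlphaLISA bead assay after 16 h compound exposure of THP-1 cells; compounds (final up to 57.5 uM) added 1 h before LPS (250 ng/mL) and ATP (1.25 mM) stimulation; lower signal means less secretion.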
TDP1 cell CPT: qHTS for Inhibitors of human tyrosyl-DNA phosphodiesterase 1 (TDP1): qHTS in cells in presence of CPT; Potency, µM (doses to about 46.2 µM), for inactives: at the top dose activity change, negative = growth inhibition, hits mostly inhibitors; AID 686979, 2013; chicken DT40 Tdp1-/-;hTDP1 cells + 20 nM CPT, ATP luminescence, 48 h; 420,000 compounds, 12% hits; also: potency is read from the fitted curve at half-maximal effect; nearly all actives have a fitted effect of over 55% in size
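Cell growth measured by CellTiter-Glo luminescence after a minimum 48 h, 37 C compound exposure with 20 nM CPT in Tdp1-knockout DT40 cells stably expressing hTDP1, seeded 400/well; qHTS titration format.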
TDP1 cell noCPT: qHTS for Inhibitors of human tyrosyl-DNA phosphodiesterase 1 (TDP1): qHTS in cells in absence of CPT; DT40 Tdp1-/- hTDP1 cells, no CPT, ATP luminescence, 48 h; Potency, µM (top dose mostly 46.2 µM), for inactives: at the top dose activity change, negative = growth inhibition, hits mostly inhibitors; 420,000 compounds, 15% hits; also: potency is read from the fitted curve at half-maximal effect; nearly all actives have a fitted effect of over 55% in size
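Growth of hTDP1-complemented DT40 Tdp1-knockout cells is measured by ATP luminescence after at least 48 hr compound exposure at 37 °C, with DMSO substituting for the 20 nM CPT used in the parallel screen.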
Active calls of the source: *; [ ] = another dose, or the depositor's remark. Unless noted, calls follow the shape of the dose curve; as a rule, active = well fitted curve in the direction sought with a large enough effect; inconclusive = small, poorly fitted or top-dose-only effect, or another doubt; inactive = no such curve, though single readings can be large; an effect the other way counts as inactive or inconclusive. Unless noted, % is scaled to controls: 0 for no effect and ±100 for the full control effect.

For Cc1ccc(S(=O)(=O)N(C)CC(=O)NNC(=O)CCC(=O)c2ccc(F)cc2)cc1 the results were HT1080NT lethal 12.8%, HT1080 IDH1KD tx 13.7%, IL-1B inflam inh 18.9, TDP1 cell CPT 1.0% and TDP1 cell noCPT inconclusive.
CC(C)N(CCCNC(=O)c1nn(C)c2c1CS(=O)(=O)c1ccccc1-2)Cc1ccccc1 was read as HT1080NT lethal -5.4%, HT1080 IDH1KD tx -2.5%, IL-1B inflam inh 4.0, TDP1 cell CPT 16.4µM* and TDP1 cell noCPT -3.4%.
For O=C(Nc1ccccc1)c1nccn1Cc1ccc(F)cc1 the results were HT1080NT lethal -2.8%, HT1080 IDH1KD tx 4.2%, IL-1B inflam inh -19.7, TDP1 cell CPT -14.4% and TDP1 cell noCPT -21.1%.
Screening COc1ccc(-c2c(C)nn3c(N4CCN(Cc5ccccc5)CC4)cc(C)nc23)cc1OC returned HT1080NT lethal 3.2%, HT1080 IDH1KD tx 3.6%, IL-1B inflam inh 7.6, TDP1 cell CPT 23.1µM* and TDP1 cell noCPT 23.1µM*.
CC(NCC(O)COCc1ccc(Cl)cc1)c1ccccc1 (stereo not drawn) was read as HT1080NT lethal -28.0%, HT1080 IDH1KD tx inconclusive, IL-1B inflam inh -58.5*, TDP1 cell CPT inconclusive and TDP1 cell noCPT inconclusive.
`O=C(CSc1nc(=O)[nH]c2c1CCC2)NCc1ccccc1Cl` gave TDP1 cell CPT -5.2% and TDP1 cell noCPT -11.3%.
`COc1ccc2nc3sc(C(=O)NCCN4CCc5ccccc5C4)cc3cc2c1` gave HT1080NT lethal -3.9%, HT1080 IDH1KD tx 1.1%, IL-1B inflam inh 28.8, TDP1 cell CPT 20.6µM* and TDP1 cell noCPT 16.4µM*.
For O=C(O)c1cc(-c2ccccc2)n(-c2ccc(Cl)cc2)n1 the results were HT1080NT lethal -5.0%, HT1080 IDH1KD tx 0.0%, IL-1B inflam inh 20.2, TDP1 cell CPT -6.9% and TDP1 cell noCPT -1.4%.
Screening COc1ccc(S(=O)(=O)c2cn(Cc3ccccc3)c3ccc(OC)cc3c2=O)cc1 returned TDP1 cell CPT 11.6µM* and TDP1 cell noCPT 25.9µM*.
Screening CC(=O)c1cc(CN2CCN(C3CCN(C(C)C)CC3)C(CCO)C2)cs1 (stereo not drawn) returned HT1080NT lethal -7.5%, HT1080 IDH1KD tx 1.0%, IL-1B inflam inh -11.7, TDP1 cell CPT -19.3% and TDP1 cell noCPT -26.6%.
Screening CCC1(C)CC2(CCCN(CCC(=O)c3ccccc3)C2)CCO1 (stereo not drawn) returned HT1080NT lethal 3.1%, HT1080 IDH1KD tx 4.8%, IL-1B inflam inh 0.9, TDP1 cell CPT 3.66µM* and TDP1 cell noCPT 3.26µM*.
For COc1ccc(NC(=O)Cn2c(=O)n(Cc3ccccc3Cl)c(=O)c3cc(OC)c(OC)cc32)cc1OC the results were TDP1 cell CPT 3.26µM* and TDP1 cell noCPT -25.4%.
For CC(=O)NC1=NN(C(C)=O)C(C)(c2ccccn2)S1 (stereo not drawn) the results were HT1080NT lethal 10.8%, HT1080 IDH1KD tx 10.8%, IL-1B inflam inh 4.5, TDP1 cell CPT 23.5% and TDP1 cell noCPT inconclusive.
Screening CCOc1ccc(/C=N/NC(=O)c2cccc3ccccc23)c(OCC)c1 returned HT1080NT lethal 6.4%, HT1080 IDH1KD tx 0.2%, IL-1B inflam inh 50.6, TDP1 cell CPT -12.8% and TDP1 cell noCPT -0.7%.
`CCn1cc(S(=O)(=O)c2ccc(Cl)cc2)c(=O)c2cc(OC)ccc21` gave HT1080NT lethal 24.5%, HT1080 IDH1KD tx 0.1%, IL-1B inflam inh -9.2, TDP1 cell CPT -10.6% and TDP1 cell noCPT 2.9%.
For O=C1CCCCC1Sc1nnc(Cc2cccs2)n1CCc1ccccc1 (stereo not drawn) the results were HT1080NT lethal -11.5%, HT1080 IDH1KD tx -5.4%, IL-1B inflam inh inconclusive, TDP1 cell CPT inconclusive and TDP1 cell noCPT 23.1µM*.
For COc1ccc(-c2cc(=O)oc3c(C)c(OC(C)C(C)=O)ccc23)cc1 (stereo not drawn) the results were HT1080NT lethal -15.1%, HT1080 IDH1KD tx -17.6%, IL-1B inflam inh inconclusive, TDP1 cell CPT inconclusive and TDP1 cell noCPT inconclusive.
Screening COc1ccc(Br)cc1/C=C/C(=O)Nc1ccc2ccccc2c1 returned HT1080NT lethal 10.7%, HT1080 IDH1KD tx 1.1%, IL-1B inflam inh -19.8, TDP1 cell CPT inconclusive and TDP1 cell noCPT inconclusive.
Screening O=C(/C=C\c1cccs1)N1CCN(Cc2ccc3c(c2)OCO3)CC1 returned HT1080NT lethal 0.6%, HT1080 IDH1KD tx -7.8%, IL-1B inflam inh -21.6, TDP1 cell CPT 17.1% and TDP1 cell noCPT -21.9%.
For C=CCCCCCCCCC(=O)N1CCN(c2cc3c(cc2F)c(=O)c(C(=O)O)cn3CC)CC1 the results were HT1080NT lethal 1.7%, HT1080 IDH1KD tx 7.0%, IL-1B inflam inh 27.7, TDP1 cell CPT 20.6µM* and TDP1 cell noCPT inconclusive.
Screening COc1cc(NS(=O)(=O)c2ccc(NC(=S)NC(=O)/C=C/c3ccco3)cc2)ncn1 returned HT1080NT lethal 6.7%, HT1080 IDH1KD tx 0.0%, IL-1B inflam inh 10.5, TDP1 cell CPT inconclusive and TDP1 cell noCPT -18.6%.
